The record followed here is PubChem BioAssay (Tox21).

Results filed as inconclusive are left out. A call without a number means that no potency is given here. The source made the active and inactive calls. Calls follow the shape of the dose curve; as a rule, active = well fitted cell-killing curve with a large enough effect in the repeat runs; inconclusive = weak or mixed curves, or effect the other way; inactive = flat fitted curve, though single readings scatter.
Potency is read from the fitted curve at half-maximal effect.

The experiment in a line: qHTS assay to identify small molecule antagonists of the estrogen receptor alpha (ER-alpha) signaling pathway using the BG1 cell line in the presence of 0.1 nM 17-beta-estradiol - cell viability counter screen (AID 1259241). Also: nearly all actives have a fitted effect of over 40% in size. The note with it: VM7Luc4E2 (BG1) viability, CellTiter-Fluor protease, 22 h, 0.1 nM estradiol agonist added; series mostly up to 92.4 µM; activity change, negative = cytotoxicity: at the top concentration. The text has this:
National Center for Advancing Translational Sciences [NCATS]
NIH Chemical Genomics Center [NCGC]
U.S. Environmental Protection Agency [EPA]
National Institutes of Environmental Health Sciences [NIEHS]
National Toxicology Program [NTP]
U.S. Food and Drug Administration [FDA]
Estrogen receptor (ER), a member of the nuclear hormone receptor plays an important role in development, metabolic homeostasis and reproduction. Two subtypes of ER, ER-alpha and ER-beta, have similar expression patterns with some uniqueness in both types. Endocrine disrupting chemicals (EDCs) and their interactions with steroid hormone receptors like ER causes disruption of normal endocrine function. Therefore, it is important to understand the effect of environmental chemicals in ER signaling pathway. For identifying ER antagonists, VM7Luc4E2 cell line was used to screen against Tox21 compound libraries.
VM7Luc4E2 cell line (provided by Denison MS, University of California) endogenously express full-length ER-alpha and is stably transfected with a plasmid containing four estrogen responsive elements (ERE) upstream of a luciferase reporter gene. The current screening for identification of ER-alpha inhibitors against Tox21 compound libraries used lower concentration (0.1 nM) of 17beta-Estradiol as a stimulator. The cytotoxicity of the Tox21 compound libraries against VM7Luc4E2 cell line was tested by measuring live-cell protease activity using CellTiter-Fluor assay in the same wells.
Tox21 Assay Protocol Summary:
VM7Luc4E2 cells were cultured in phenol red free assay medium containing 10% charcoal stripped FBS for 5 days prior to the assay. The cells were dispensed at 4,000 cells/well in 4 uL of assay medium into white wall/solid-bottom 1536-well plates (Corning Life Sciences, Corning, NY) using a Multidrop Combi (ThermoFisher Scientific, Waltham, MA) dispenser. After the assay plates were incubated at 37C and 5% CO2 for 24 hr, 23 nL of compounds dissolved in DMSO, positive controls or DMSO only was transferred to the assay plates by a Pintool station (Kalypsys, San Diego, CA). The transfer of compounds was followed by the addition of 1 uL of 0.1 nM (final concentration) agonist (17beta-Estradiol)/assay medium using a Flying Reagent Dispenser (FRD, Aurora Discovery, San Diego, CA). The plates were incubated at 37C and 5% CO2 for 22 hr. For cytotoxicity assay, 1 uL of CellTiter-Fluor reagent (Promega Corporation, Madison, WI) was added to each well using the FRD and after 30 min incubation at 37C and 5% CO2, The fluorescence intensity was measured using ViewLux plate reader (PerkinElmer, Shelton, CT).
(Quantitative high-throughput screening tests each substance at several concentrations.)
In the case of `COC(=O)CC(=O)OC`, the Potency entry was “inactive”.

For `CC(=O)Oc1c(C)c(C)c2c(c1C)CC[C@@](C)(CCC[C@H](C)CCC[C@H](C)CCCC(C)C)O2`, the Potency result is “inactive”.

Consider `O=Cc1ccccc1C=O`, for which the Potency result is “inactive”.

Regarding `c1ccc2c(c1)ccc1cc3c(ccc4ccccc43)cc12`, the Potency result is “inactive”.

For the compound `C=C[C@H]1CN2CC[C@H]1C[C@@H]2[C@@H](O)c1ccnc2ccc(OC)cc12`, the Potency result was “inactive”.

Take `C1CN(SSN2CCOCC2)CCO1`: the Potency entry was “inactive”.

Turning to `Nc1cc(Cl)c(N)c(Cl)c1`, the Potency entry was “inactive”.

As to `Cc1ccc2c(c1)C(=O)OC2=O`, the Potency entry is “inactive”.

Take `CNC[C@H](O)c1ccc(O)c(O)c1`: the Potency result is “inactive”.

With `O=C1CCc2ccccc2O1`, the Potency result is “inactive”.

Turning to `CC(=O)[C@@]1(O)CC[C@H]2[C@@H]3C[C@H](C)C4=CC(=O)C=C[C@]4(C)[C@@]3(F)[C@@H](O)C[C@@]21C`, the Potency result is “inactive”.

On to `CCCOCCO`, for which the Potency result was “inactive”.

Turning to `Nc1ccc2c(O)cc(S(=O)(=O)O)cc2c1`, the Potency is 61.1 µM (active).

On to `O=C(O)CCCC(=O)O`, for which the Potency entry was “inactive”.

On to `NCCN`, for which the Potency result was “inactive”.

As to `Clc1ccc(Sc2cc(Cl)c(Cl)cc2Cl)cc1`, the Potency entry is “inactive”.

Turning to `IC(I)I`, the Potency entry was “inactive”.

In the case of `OCCNCCO`, the Potency entry was “inactive”.

As to `CC/C=C\C/C=C\C/C=C\CCCCCCCC(=O)O`, the “activity change, negative = cytotoxicity” value is 5.9% (inactive).

For the compound `c1ccc2ncccc2c1`, the Potency entry was “inactive”.

Regarding `CC(=O)Oc1ccc(C(c2ccc(OC(C)=O)cc2)c2ccccn2)cc1`, the Potency is 0.75 µM (active).

In the case of `Cc1ccc(N)c([N+](=O)[O-])c1`, the Potency entry was “inactive”.

On to `CC1(C)C(C=C(Cl)Cl)C1C(=O)OCc1cccc(Oc2ccccc2)c1` (stereo not given), for which the Potency entry is “inactive”.

For `CCCCCCCCCCC(CO)CCCCCCCC` (stereo not given), the Potency entry is “inactive”.

Consider `Oc1c(Cl)ccc(Cl)c1Cl`, for which the Potency entry is “inactive”.

In the case of `Cc1ccc(C(C)(C)C)cc1`, the Potency result is “inactive”.

For the compound `COc1ccc(C(=O)c2ccccc2O)c(O)c1`, the Potency entry is “inactive”.

Take `CCc1cccc2c3c([nH]c12)C(CC)(CC(=O)O)OCC3` (stereo not given): the Potency result is “inactive”.

In the case of `CCO[Si](CCCNC(N)=O)(OCC)OCC`, the Potency entry was “inactive”.

As for `C=C1C[C@H]2[C@@H]3C=C(C)C4=CC(=O)CC[C@]4(C)[C@H]3CC[C@]2(C)[C@@]1(OC(C)=O)C(C)=O`, the Potency entry was “inactive”.

As to `O=C(O)c1ccc(O)cc1`, the Potency result was “inactive”.

`CCCN1C=CN(C)C1`: the Potency result was “inactive”.

Turning to `O=[Se](O)O`, the Potency entry was “inactive”.

`OC[C@@H](O)[C@@H](O[C@@H]1O[C@H](CO)[C@H](O)[C@H](O)[C@H]1O)[C@H](O)[C@@H](O)CO`: the Potency entry was “inactive”.

With `COc1ccc(-c2coc3cc(O)cc(O)c3c2=O)cc1`, the Potency result was “inactive”.

For `O=C(O)c1cc(=O)[nH]c(=O)[nH]1`, the Potency result is “inactive”.

Regarding `CCCCCCCC/C=C\CCCCCCCC(=O)O`, the Potency entry was “inactive”.

Regarding `O=C(O)COCCN1CCN(C(c2ccccc2)c2ccc(Cl)cc2)CC1` (stereo not given), the Potency result was “inactive”.

For the compound `Cc1ccc(C)c(O)c1`, the Potency entry was “inactive”.

Regarding `CC(=O)O[C@]1(C(C)=O)CC[C@H]2[C@@H]3C=C(C)C4=CC(=O)CC[C@]4(C)[C@H]3CC[C@@]21C`, the Potency result was “inactive”.
